Experimental data from publication PMC12431657, “Discovery and mechanistic insights of dibenzoylmethane as a broad spectrum inhibitor of coronavirus” (PLOS Pathogens, 2025).
Counter-ions that a name gives are not always drawn. Like-named read-outs stand apart in the source and are kept apart here. The campaign covered roughly 3,300 compounds. About 95 (3%) showed an effect of 50% or more. This is one part of a sample in which strong results are shown more often than they occur.

Test system: HCoV-229E
Set-up: species or system Huh-7; HTS, protection from HCoV-229E induced cell death, luminescent cell viability (CellCounting-Lite 2.0), inhibition rate
Settings: 24 h post infection, 1 h compound pre-incubation, 10 µM, inhibitor

Row | SMILES | 229E Inhibition rate | 229E Inhibition rate (229E Inhibition rate, 24 h)
1 | C/C(=C\CC[C@@H](C)[C@H]1CC[C@@]2(C)C3=CC[C@H]4C(C)(C)[C@@H](O)CC[C@]4(C)C3=CC[C@]12C)CO [Ganoderol B] | 7.7% | –
2 | C=C(CC[C@@H](C(=O)O)[C@H]1[C@H](O)C[C@@]2(C)C3=CC[C@H]4C(C)(C)[C@@H](O)CC[C@]4(C)C3=CC[C@]12C)C(C)C [Dehydrotumulosic acid] | 8.5% | –
3 | CC1(C)O[C@H]2CC(=O)OC[C@]23[C@H]2CC[C@@]4(C)[C@H](c5ccoc5)OC(=O)[C@H]5O[C@]54[C@]2(C)[C@@H](O)C(=O)[C@@H]13 [Rutaevin] | 0% | –
4 | COc1ccc(OC)cc1 [1,4-Dimethoxybenzene] | 21% | –
5 | COc1cc(OC)cc(OC)c1 [1,3,5-Trimethoxybenzene] | 55.2% | –
6 | COc1cc(O)cc(OC)c1 [3,5-Dimethoxyphenol] | 32.7% | –
7 | O=C1N[C@@H](Cc2ccccc2)C(=O)N2CCC[C@@H]12 [Cyclo(L-Phe-L-Pro)] | 11.1% | –
8 | CCCCCCCCCCCC1=C(O)C(=O)C=C(O)C1=O [Embelin] | 12.3% | –
9 | CCCCCCCCCCCCCCCc1cc(O)cc(O)c1 [5-Pentadecylresorcinol] | 51.7% | –
10 | Oc1ccc(CCc2cc(O)cc(O)c2)cc1 [Dihydroresveratrol] | 10.7% | –
11 | O=c1c(O)c(-c2ccc(O)cc2)oc2c(O)c(O)cc(O)c12 [Herbacetin] | 0% | –
12 | O=C1CCC[C@@H]2[C@H]3CCCN4CCC[C@@H](CN12)[C@H]34 [Allomatrine] | 8.4% | –
13 | COC[C@@H]1Cc2cc(OC)c3c(c2[C@H](c2ccc(OC)c(OC)c2)[C@H]1COC)OCO3 [Hypophyllanthin] | 24.8% | –
14 | C=C1C(=O)O[C@H]2C[C@@H](C)[C@@H]3CCC(=O)[C@@]3(C)[C@@H](OC(C)=O)[C@H]12 [Ergolide] | 57.9% | –
15 | C=C1C(=O)O[C@H]2C[C@@H](C)[C@@H]3C=CC(=O)[C@@]3(C)[C@@H](OC(C)=O)[C@H]12 [Bigelovin] | 4.5% | –
16 | C=C1C(=O)O[C@H]2C[C@@H](C)[C@@H]3[C@@H](OC(C)=O)C[C@H](O)[C@@]3(C)[C@@H](OC(C)=O)[C@H]12 [Britannin] | 3% | –
17 | CC1(C)O[C@H]2CC(=O)OC[C@@]23[C@H]1CC(=O)[C@@]1(C)C2=CC(=O)O[C@@H](c4ccoc4)[C@]2(C)CC[C@@H]13 [Deoxylimonin] | 9.8% | –
18 | CC(=O)O[C@@]12CO[C@@H]1C[C@@H](O)[C@@]1(C)C(=O)[C@H](O)C3=C(C)[C@@H](OC(=O)[C@H](O)[C@@H](NC(=O)c4ccccc4)c4ccccc4)C[C@@](O)([C@@H](OC(=O)c4ccccc4)[C@H]21)C3(C)C [7-Epi 10-desacetyl paclitaxel] | 21.4% | –
19 | O=C(N[C@H](COC(=O)[C@H](Cc1ccccc1)NC(=O)c1ccccc1)Cc1ccccc1)c1ccccc1 [Asperphenamate] | 18% | –
20 | CCCCC/C=C\C/C=C\CCCCCCCC(=O)NCc1ccccc1 [N-Benzyllinoleamide] | 24.5% | –
21 | CCCCCCCCCCC/C=C\CCCCC(=O)O [Petroselinic acid] | 0% | –
22 | CCCCCCCCCCCCCCCCCC(=O)NCc1ccccc1 [N-Benzyloctadecanamide] | 46.3% | –
23 | CCCCCCCC/C=C\CCCCCCCC(=O)NCc1ccccc1 [N-Benzyloleamide] | 52.8% | –

Row | SMILES | 229E Inhibition rate | 229E Inhibition rate (229E Inhibition rate, 24 h)
24 | CCCCCCCC/C=C\CCCCCCCC(=O)O [Oleic acid] | – | 9.2%
25 | CCCCCC/C=C\CCCC(=O)O [cis-5-Dodecenoic acid] | 63.5% | –
26 | Nc1nc(=O)n([C@H]2C[C@H](O)[C@@H](CO)O2)cc1CO [5-Hydroxymethyl-2’-deoxycytidine] | 0% | –
27 | OC[C@H]1OC(O)[C@H](O)[C@H](O)[C@@H]1O (stereo partly drawn) [D-Allose] | 0% | –
28 | C=C(C)[C@@H]1CC[C@]2(COC(C)=O)CC[C@]3(C)[C@H](CC[C@@H]4[C@@]5(C)CC[C@H](OC(C)=O)C(C)(C)[C@@H]5CC[C@]43C)[C@@H]12 [Betulin diacetate] | 4.9% | –
29 | O=c1ccc2cc3ccoc3c(O)c2o1 [Xanthotoxol] | 35.1% | –
30 | CC(C)=CC[C@@H](OC(=O)C=C(C)C)C1=CC(=O)c2c(O)ccc(O)c2C1=O [β,β-Dimethylacrylshikonin] | 50.2% | –
31 | CC(=O)O[C@@H](CC=C(C)C)C1=CC(=O)c2c(O)ccc(O)c2C1=O [Acetylalkannin] | 10.1% | –
32 | CC(C)=CC[C@H](OC(=O)C=C(C)C)C1=CC(=O)c2c(O)ccc(O)c2C1=O [β,β-Dimethylacrylalkannin] | 17.4% | –
33 | C[n+]1cccc(C(=O)[O-])c1 [Trigonelline] | – | 7.5%
34 | O=c1cc(-c2ccccc2)oc2cc(O[C@@H]3O[C@H](CO)[C@@H](O)[C@H](O)[C@H]3O)c(O)c(O)c12 [Oroxin A] | 34.7% | –
35 | CC(=O)c1ccccc1 [Acetophenone] | 31.9% | –
36 | CC(=O)c1ccc[nH]1 [2-Acetylpyrrole] | 51.6% | –
37 | O=C(O)c1ccc[nH]1 [Pyrrole-2-carboxylic acid] | 6.8% | –
38 | CCCCCCCCC1=C(CCCCCCCC(=O)O)C1 [Sterculic acid] | 20% | –
39 | CC(=O)NCCCCN [N-Acetylputrescine hydrochloride] | 17.4% | –
40 | CC(=O)NCCCCNCCCN [N8-Acetylspermidine dihydrochloride] | 37.4% | –
41 | CC(=O)NCCCCCN [N-(5-Aminopentyl)acetamide] | 61.9% | –
42 | C[C@@]1(C(=O)O)CC[C@]2(C)CC[C@]3(C)C4=CC(=O)c5c(cc(O)c(O)c5C=O)[C@]4(C)CC[C@@]3(C)[C@@H]2C1 [Demethylzeylasteral] | 6.3% | –
43 | CCCCCCC/C=C/C(=O)CCc1ccc(O)c(OC)c1 [[8]-Shogaol] | 39.3% | –
44 | C/C=C1/CN2CCc3c([nH]c4ccccc34)[C@@H]2C[C@@H]1/C(=C/OC)C(=O)OC [Geissoschizine methyl ether] | 0% | –
45 | C/C=C1/CN2[C@H]3Cc4c([nH]c5ccccc45)[C@]2(O)C[C@@H]1[C@@]3(CO)C(=O)OC [16-Epivoacarpine] | 7.1% | –
46 | C/C=C1/CN2[C@@H]3C[C@@]45c6ccccc6N[C@]4(O3)[C@@H]2C[C@@H]1[C@H]5C(=O)OC [Picrinine] | 51.7% | –
